Measurements taken from PubChem BioAssay (NCATS).
Records with an inconclusive call do not appear. Entries that show only a call come without a potency. Activity calls are given as the source filed them. Calls come from the whole dose curve; as a rule, active = well fitted curve in the direction sought with a large enough effect; inconclusive = small, poorly fitted or top-dose-only effect, or another doubt; inactive = no such curve, though single readings can be large; an effect the other way counts as inactive or inconclusive.

Columns and labels:
[1] = target: Aldehyde dehydrogenase, mitochondrial (Homo sapiens) (UniProt P05091); test: qHTS for Inhibitors of the Aldehyde Dehydrogenase Family (ALDH2) Primary screen (AID 2061308); note: nearly all actives have a fitted effect of over 55% in size
[2] = target: Retinaldehyde dehydrogenase 3 (Homo sapiens) (UniProt P47895); test: qHTS for Inhibitors of the Aldehyde Dehydrogenase Family (ALDH1A3) Primary screen (AID 2061315)

Compound | Potency [1] | Potency [2]
C[C@@H]1[C@H]2[C@H](O[C@@H]3O[C@H](CO)[C@@H](O)[C@H](O)[C@H]3O)OC=C(C(=O)O)[C@H]2C[C@@H]1O | inactive | inactive
Cc1occc1CNc1ncnc2ccc(-c3ccc4c(c3)OCO4)cc12 | inactive | inactive
C=Cc1nc(Nc2cc(F)cc(F)c2)nc(NC2CCCC2)n1 | inactive | inactive
CC(C)=CCCC1(C)C2CCC1(C)C(O)C2 (stereo not given) | inactive | inactive
C=C1CCC[C@]2(C)C[C@]3(O)OC(=O)C(C)=C3C[C@@H]12 | inactive | inactive
CCCCN(C)C(=O)Cn1nc(-c2ccc(C(C)(C)C)cc2)ccc1=O | inactive | inactive
COc1cccc(-c2csc(NC(=O)c3ccncc3NS(=O)(=O)c3ccc(C)cc3)n2)c1 | inactive | inactive
O=c1c2ccc([N+](=O)[O-])cc2nc2sc(Nc3ccc4c(c3)CCC4)nn12 | inactive | inactive
Cc1cc(NS(=O)(=O)c2ccc(NC(=O)Cc3ccc(F)c(Cl)c3)cc2)no1 | inactive | inactive
Cc1ccc(NS(=O)(=O)c2cc3c(cc2Cl)NC(=O)C3)cc1C | inactive | inactive
Nc1cccc(S(=O)(=O)N2CCN(S(=O)(=O)c3c(F)cccc3F)CC2)c1 | inactive | inactive
Cn1ccc2cc(-c3ccc4ncnc(NCc5cccs5)c4c3)ccc21 | inactive | inactive
c1nc(NCCc2cnc[nH]2)c2cc(-c3ccc4c(c3)OCO4)ccc2n1 | inactive | inactive
CCCn1c(C)nc2c(NC(C)CCCN(CC)CC)nc(C)nc21 (stereo not given) | inactive | inactive
COc1cccc(C(=O)NC2CCN(C#N)CC2)c1 | inactive | inactive
